These results are taken from PubChem BioAssay AID1508600 (Functional Genomics Laboratory (NCATS/FGL), 2020).

About 3,700 (7%) of roughly 53,000 sequences were called active. This is one part of a sample in which actives are shown more often than they occur.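 How the source made its calls: active means gene knockdowns whose robust z-score for IL-1 alpha signal is at least 2 or at most -2, so actives lie on both sides; inactive means the rest.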

A short description of this assay: Components of the Cytosolic LPS Sensing Pathway: Gene Identification via Genome-wide siRNA Screen.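 Further: robust z of the log signal after scaling to non-targeting control siRNA wells of the plate.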 Particulars: RAW264.7 macrophages, IL-1a HTRF, actives lie on both sides, screened at 100 nM (by protocol), cells primed 5 h with Pam3CSK4 first. The procedure, abridged: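 Mouse macrophage line RAW264.7 is transfected with siRNA (100 nM final), grown 48h, primed with TLR ligand Pam3CSK4 5 h and given intracellular LipidA 24 h. IL-1a in supernatant is read by HTRF and viability by luminescence.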
A general note: Time-resolved FRET reads energy transfer from a long-lived donor to a nearby acceptor.
In the case of GGAGGACCUUCAGAAACUCTT against Gdap2, the z-score is 1.14 (inactive).

For the sequence GGUCGAAGUAUUGGAAAAUTT against Hesx1, the z-score is -1.71 (inactive). For the sequence GGAAUUAUCUGAGCCUGUGTT against Fam193b, the z-score is -0.0725 (inactive). To GGCUACAACCAAAUCUUCATT against Papln belongs 0.873 (inactive); to CGUCCCUAGUAUAAAAAGATT against Cxxc5, -0.273 (inactive).

GGUAGAAGAAUGCAUAAUGTT against Sema3e: the z-score is 0.82 (inactive). For GGUUCUUCGGCUUAUGUUGTT against Rgs7bp, the z-score was 0.537 (inactive).

As for GGUACCCACUAGAGGAUCATT against Madd, the z-score is -2.61 (active).

Consider GGCGGACGUGAAGAACUUGTT against Letmd1, for which the z-score was 1.28 (inactive). Under GCUGGGUCAAACAUGACGUTT against Klhl17 stands 0.452 (inactive); under GGUCAAAGAUGCUAUAAAATT against Olfr993, -0.843 (inactive); under CCCGUGCUUCAAAUAGAGATT against Cavin3, 0.789 (inactive). Under GGCGAAUGUGUGAAGAGGCTT against H2-Q5 stands -1.97 (inactive); under GCUUUGGUGCACUUGCUUUTT against Akr1c13, 2.2 (active); under CCAAUGGAACAUUAAGUGATT against Psma1, -0.485 (inactive).

On to GCUGUACUAUCUUUUUCAUTT against Olfr165, for which the z-score is -0.0549 (inactive). For the sequence GGUCCUUUGAUGCUGACUGTT against Sfrp4, the z-score is -2.07 (active). To GGAGCUCUUUUUGAACACUTT against Sgcg belongs 0.946 (inactive); to “UCUCAUUGCAAUUCUGGGATT against Olfr675”, 0.566 (inactive). Under GGAUCAGAUCUUGUGUGACTT against Trim16 stands -0.602 (inactive); under GGGAAUAGUUUAUAUGGACTT against Ccl20, 0.315 (inactive). Consider GUCCUAAAACGAGUGAGAGTT against Trib3, for which the z-score is -0.793 (inactive). To GGCAAAGGAUCCAAGUUUGTT against Tmem123 belongs 2.81 (active). On to CCAAGAUUCGGUUUUGCUUTT against Trerf1, for which the z-score is -0.33 (inactive). As to CGAGAAUACAUUGAGGAGUTT against Hook2, the z-score is 0.926 (inactive).

In the case of CCUCGUCGAGUGGAAAAUUTT against Pxylp1, the z-score was -0.574 (inactive).

With GGGUCAUCCAAAUGGUUUGTT against Grm6, the z-score was 0.323 (inactive).

As for GGAGUGAGUCCUGAAGCAATT against Ifna12, the z-score was -0.372 (inactive). To GCCUUGUAGACCAGUUCUATT against 9530085L02Rik belongs 2.15 (active).
